# In the library only some 21% were active in any assay of this set; here they are far more common.
# Shiga toxin inh: Shiga toxin inhibition. Vero cells, Shiga toxin protein synthesis inhibition reporter. inhibition, % at 38.7 µM. 9.2% of 290,000 active; in the data active means inhibition mostly above about 28%, no sharp cut-off; inactive means mostly below about 43%; further: 0% is about no effect
# Cycloheximide cs: counter-screen hit for Shiga toxin inhibitors, cycloheximide; 12% of 300,000 active; cell reporter, cycloheximide protein synthesis inhibition counterscreen; AID 2314; max response, %; in the data active means max response mostly above about 13%, no sharp cut-off; inactive means mostly below about 14%; further: read at 38.3 µM for the half of the compounds with a filed dose; 0% is about no effect
# Pf growth 96h: inhibits malaria parasite growth, 96 h; P. falciparum luciferase reporter growth, 96 h; 6.9% of 320,000 active; Potency, µM (titrated, usually from 28.7 µM), without a hit: top-dose activity change, negative = inhibition, usual class: inhibitors; active means well fitted inhibition curve with a large enough effect; inconclusive means small, poorly fitted or top-dose-only effect, or another doubt; inactive means no such curve, though single readings can be large or run the other way; further: potency means the concentration at half of the fitted maximal effect; on the % scale 0 is the no-effect control and ±100 the full control effect
#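 Infected RBCs, 2% Hct / 0.05% parasitemia final; luciferase-reporter P. falciparum; cpd 96 h, 37 C, 5% CO2; luciferase detection reagent; luminescence.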
# Pf growth 48h: P. falciparum growth inhibition at 48 hours (one generation); Potency, µM (highest dose often 28.7 µM), inactives show at the top dose activity change, negative = inhibition, usual class: inhibitors; P. falciparum luciferase growth in erythrocytes, 48 h; 5.9% of 310,000 active; active means well fitted inhibition curve with a large enough effect; inconclusive means small, poorly fitted or top-dose-only effect, or another doubt; inactive means no such curve, though single readings can be large or run the other way; further: potency means the concentration at half of the fitted maximal effect; on the % scale 0 is the no-effect control and ±100 the full control effect
#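 Cell-based growth assay: transgenic P. falciparum expressing firefly luciferase, cultured in red cells within RPMI 1640 containing 0.5% w/v Albumax, 24 mM bicarbonate and gentamycin. A drop in luciferase activity indicates inhibition.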
# NS1 function inh: inhibitors of influenza NS1 protein function; AID 2326; Potency, µM (top dose mostly 46.1 µM), inactives show top-dose activity, positive = more growth; 0.4% of 270,000 active; further: potency means the concentration at half of the fitted maximal effect; actives are rising curves; nearly all actives have a fitted effect of over 50% in size
#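 OD600 was taken as the measure of yeast growth restored by compound in an NS1-expressing S. cerevisiae strain. Cells had been washed out of glucose medium and diluted 1:100 into galactose -URA medium, pH 6.0.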
# SARS PLP yeast: blocks SARS-CoV papain-like protease in a yeast assay | S. cerevisiae expressing SARS-CoV PLpro, growth rescue | Potency, µM (highest dose often 32.9 µM), for inactives: top-dose activity, positive = growth rescue, most hits filed as activators | 0.19% of 330,000 active | AID 485353; further: potency means the concentration at half of the fitted maximal effect; 0% is about no effect; nearly all actives have a fitted effect of over 55% in size
# Starred values were filed as active, the others as inactive; ? = inconclusive; nt = not tested or not shown. Unless noted, the call rests on the fitted dose curve.
SMILES,Shiga toxin inh,Cycloheximide cs,Pf growth 96h,Pf growth 48h,NS1 function inh,SARS PLP yeast
CN(Cc1ccccc1)C(=S)NC(=O)c1cccs1,2,8,2%,?,-63%,0%
CC(C)OC(=O)CC(=O)CSc1nc2c(cc1C#N)CCCCCC2,17,15,nt,-7%,12%,-3%
COc1ccccc1NS(=O)(=O)c1ccc(N/N=C/c2c(C)nn(-c3ccccc3)c2N2CCCC2)c([N+](=O)[O-])c1,4,-3,?,3.3µM*,19%,1%
O=C(NCc1cccs1)Nc1ccc(Cl)cc1,61*,45*,29%,123%,-5%,3%
N/C(COc1cccc(C(F)(F)F)c1)=N\NC(=O)c1cccnc1Oc1ccccc1,15,1,56%,42%,-1%,5%
O=C(O)/C=C/c1cc(F)c(S(=O)(=O)N2CCN(S(=O)(=O)c3ccc4c(c3)OCCO4)CC2)cc1F,-5,-3,nt,nt,nt,nt
CC(O)CNCCCCOc1ccc(OCc2ccccc2)cc1 (stereo not drawn),75*,24*,?,?,1%,0%
Cc1ccc(/C=N/NC(=O)CNC(=O)c2cccs2)cc1,19,15*,60%,67%,5%,4%
COc1ccc(C(C)=O)cc1COC(=O)C(CO)NS(=O)(=O)c1ccc(Br)cc1 (stereo not drawn),-16,1,-5%,-2%,nt,-3%
CN(/N=C/c1cc(Cl)cc(Cl)c1O)C(=S)NC(C)(C)C,-2,-3,?,?,-57%,-3%
CCOC(=O)CCCCC(=O)c1[nH]c(=O)[nH]c1CSc1nnc2c3ccccc3n(C(C)C)c2n1,-12,4,?,?,15%,?
CC(=O)N(CC(=O)Nc1nn(-c2ccccc2)nc1C(N)=O)Cc1ccccc1,-18,1,nt,1µM*,-9%,-3%
C/C(=N\N=C\c1ccc(N(C)C)cc1)c1cccc([N+](=O)[O-])c1,50*,37*,?,67%,-13%,-18%
COc1cc(C(=O)Nc2ccc(N(C)C)cc2)cc(OC)c1OC,58*,25*,220%,140%,-3%,-8%
CNC(=O)c1ccc(NC(=O)Nc2ccccc2)cc1,50*,30*,?,87%,7%,2%
CCOC(=O)C1CCN(Cc2ccc(OC)c(OCc3ccccc3)c2)CC1,-7,-1,12µM*,30%,-4%,-3%
CC1(C)Cc2c(sc(NC(=O)C(=O)N3CCCC3)c2C#N)CO1,-11,-2,36%,26%,7%,-20%
Cc1noc(C)c1-c1ccc2ncnc(NCc3ccccc3Cl)c2c1,-4,2,nt,nt,nt,nt
COc1cc(-c2nnc3sc(Cc4ccccc4)nn23)cc(OC)c1OC,-15,-2,6.6µM*,?,-10%,-8%
CC(C)CCn1c(Sc2nc3ccccc3o2)nc2c1c(=O)[nH]c(=O)n2C,69*,73*,-29%,?,-9%,-3%
COc1ccc(CCC(=O)N2c3ccccc3CC2C)cc1 (stereo not drawn),88*,35*,0%,13%,-25%,-9%
CC(C)(C)NC(=O)CSc1nc(O)cc(=O)n1-c1ccccc1F,-1,-5,42%,2.6µM*,?,-1%
O=C(Nc1ccccc1)C1=C[C@H](c2ccc(C(F)(F)F)cc2)C[C@H](OCc2ccc(CO)cc2)O1,8,2,?,?,-32%,0%
Cc1nc(Nc2ccc(C(=O)O)cc2)nc(Nc2ccc(C(=O)O)cc2)c1[N+](=O)[O-],24,10,27%,-9%,nt,0%
COc1ccc2nc(NC(=O)CSc3nnc(N)s3)sc2c1,13,4,94%,80%,11%,2%
C=CCOC(=O)C1=C(C)NC(=S)NC1c1cccs1 (stereo not drawn),-3,6,?,-13%,21%,9%
Cc1ccc(NC(=S)N(CCN2CCOCC2)Cc2cc3cc4c(cc3[nH]c2=O)OCCO4)cc1,-9,-2,?,?,1%,-2%
O=C(COC(=O)COc1ccc(Br)cc1)NCC1CCCO1 (stereo not drawn),nt,nt,nt,nt,nt,-5%

# Bioassay records: PubChem BioAssay, National Center for Advancing Translational Sciences (NCATS)
